Assay outcomes (PubChem)
Compounds with a hit are over-represented: about 0.74% of the library has one in this group of screens.
C-LANA FP = inhibitors of KSHV C-LANA binding to DNA, primary screen, biochemical, fluorescence polarization, FAM-LBS DNA, MBP-C-LANA, single point; Kaposi's sarcoma herpesvirus LANA C-terminal domain (residues 932-1162) DNA binding; inhibition, % at 9 µM; 0.078% of 340,000 active;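 active = highest replicate inhibition at or above 60% at 9 µM, even if other replicates fall short; inactive = all replicates below 60% inhibition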
Keap1 Nrf2 FP = Keap1-Nrf2 protein-protein interaction inhibitors, primary screen, biochemical, fluorescence polarization, single point | Keap1 Kelch-Nrf2 peptide fluorescence polarization, 1536-well | 0.15% of 340,000 active | AID 504523, 2011 | inhibition, % at 9.4 µM; in the data active = inhibition above about 12%;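 note: human Keap1 Kelch domain with fluorescein labeled Nrf2 9mer peptide probe; higher means more block of Keap1 binding to Nrf2 peptide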
RTF Ca sens inh = cardiac RTF calcium sensitivity inhibitors, primary screen, biochemical, IANBD-TnC fluorescence, EC70 calcium; inhibition, % at 7.15 µM; 0.12% of 340,000 active; IANBD-labeled cardiac RTF, Ca2+ fluorescence; Troponin I, cardiac muscle (Homo sapiens) + Troponin T, cardiac muscle (Homo sapiens) + …;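 active = inhibition above the mean inhibition of all tested compounds plus 3 SD, cut at about 17% in these data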;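 note: assay run at fixed EC70 calcium of 1.6 mM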
cardiac RTF act = cardiac RTF calcium sensitivity activators, primary screen, biochemical, IANBD-TnC fluorescence, EC20 calcium; Troponin I, cardiac muscle (Homo sapiens) + Troponin T, cardiac muscle (Homo sapiens) + …; IANBD-labeled TnC RTF fluorescence at EC20 calcium; 0% EC20 calcium, 100% full calcium; activation, % at 7.2 µM; 0.24% of 340,000 active; AID 493008, 2010;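 active = activation above the mean over all tested compounds plus 3 SD, cut at about 30% in these data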;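 note: rise in fluorescence read as greater calcium sensitivity of cardiac thin filaments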
eLon inh = inhibitors of E. coli Lon protease, primary screen, biochemical, fluorescence polarization. P0A9M0. purified E. coli Lon protease. inhibition, % at 7.94 µM. 0.42% of 360,000 active; in the data active = inhibition above about 13%, passing the limit was not always enough
Target sequence (P0A9M0 whole entry, looked up): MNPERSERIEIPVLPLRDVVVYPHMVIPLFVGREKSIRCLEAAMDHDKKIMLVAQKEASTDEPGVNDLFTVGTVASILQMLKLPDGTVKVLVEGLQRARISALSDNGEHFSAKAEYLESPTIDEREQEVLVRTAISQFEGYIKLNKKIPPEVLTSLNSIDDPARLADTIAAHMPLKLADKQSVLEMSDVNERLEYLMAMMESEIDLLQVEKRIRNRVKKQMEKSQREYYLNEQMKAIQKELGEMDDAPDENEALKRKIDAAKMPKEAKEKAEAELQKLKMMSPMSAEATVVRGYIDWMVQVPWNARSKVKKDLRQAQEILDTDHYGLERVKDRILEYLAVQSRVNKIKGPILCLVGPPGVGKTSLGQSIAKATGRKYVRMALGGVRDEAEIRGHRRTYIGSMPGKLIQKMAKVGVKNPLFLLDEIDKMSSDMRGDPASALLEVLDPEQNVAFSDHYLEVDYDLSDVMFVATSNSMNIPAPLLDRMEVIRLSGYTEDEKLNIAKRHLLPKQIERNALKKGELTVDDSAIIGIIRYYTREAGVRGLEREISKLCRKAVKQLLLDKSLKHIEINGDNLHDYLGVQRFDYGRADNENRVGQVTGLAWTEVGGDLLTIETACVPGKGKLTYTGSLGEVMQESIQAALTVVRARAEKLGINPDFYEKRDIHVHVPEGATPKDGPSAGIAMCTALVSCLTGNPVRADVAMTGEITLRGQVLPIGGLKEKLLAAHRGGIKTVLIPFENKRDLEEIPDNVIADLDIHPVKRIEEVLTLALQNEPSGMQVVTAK
eLon confirm = E. coli Lon protease inhibitor retest, confirmation, biochemical, fluorescence polarization; shares compounds with eLon inh; purified E. coli Lon; inhibition, % at 7.94 µM; 31% of 1,400 active; in the data active = inhibition above about 16%
Each line names hits and unclear results; the compound was inactive in the other large screens (follow-up assays come after a bar, where shown).

Cc1ccc(NC(=O)c2cc3ccccc3oc2=N)cc1	none
c1cc(-c2ccoc2)n2ccnc2c1	eLon inh 73 (no result: C-LANA FP, Keap1 Nrf2 FP, RTF Ca sens inh, cardiac RTF act) | eLon confirm inactive
CC1(OC(=O)c2cccs2)C(=O)C=C2C=C(C3CC3)OC=C2C1=O (configuration not stated)	none
O=C(Nc1ccccc1N1CCCC1)c1ccc([N+](=O)[O-])o1	none
Cn1nc(-c2ccccc2)c(N2CCCCC2)cc1=O	none (no result: C-LANA FP, Keap1 Nrf2 FP)
N=c1c2c(-c3ccccc3)c(-c3ccccc3)n(Cc3ccco3)c2ncn1CCCN1CCOCC1	eLon inh 14 | eLon confirm inactive
Cc1cc(C(=O)COC(=O)c2cccc(O)c2)c(C)n1C1CC1	eLon inh 28 | eLon confirm inactive
CC1(C(=O)Nc2ccc(Cl)c(C(F)(F)F)c2)Cc2c(-c3ccc(C(N)=O)cc3)ccnc2O1 (configuration not stated)	none (no result: C-LANA FP, Keap1 Nrf2 FP, RTF Ca sens inh, cardiac RTF act)
CCc1ccc(/C=C2\SC(=S)N(CCCC(=O)N(CCO)c3ccccc3)C2=O)cc1	none (no result: C-LANA FP, Keap1 Nrf2 FP, RTF Ca sens inh, cardiac RTF act)
CC(Nc1ccc(Br)cc1)C(=O)NC(=O)NC1CCCCC1 (configuration not stated)	none (no result: C-LANA FP, Keap1 Nrf2 FP, RTF Ca sens inh, cardiac RTF act)
Nc1nc(NCCO)nc(NC2CCCCC2)c1[N+](=O)[O-]	eLon inh 43 | eLon confirm inactive
COc1ccc(CCN2C(=O)COc3ccccc3C2C(=O)NC(C)(C)C)cc1OC (configuration not stated)	none (no result: C-LANA FP, Keap1 Nrf2 FP, RTF Ca sens inh, cardiac RTF act)
CCCCn1c(=O)[nH]c2nc3cc(NC(C)=O)ccc3nc2c1=O	eLon inh 35 | eLon confirm 33
COc1ccc(/C=N/N=C2/NC(=O)CC(C(=O)O)S2)cc1 (configuration not stated)	none
COc1ccc(S(=O)(=O)N2CCCCC2c2cc(C(=O)Nc3ccc(F)c(Cl)c3)no2)cc1 (configuration not stated)	none (no result: C-LANA FP, Keap1 Nrf2 FP, RTF Ca sens inh, cardiac RTF act)
O=C(NCCN1CCOCC1)c1ccc2c(c1)N(Cc1c(F)cccc1Cl)C(=O)c1ccccc1S2	none
CCCCn1nnnc1C1(C)CCC(=O)N1Cc1ccc(C)cc1 (configuration not stated)	none (no result: C-LANA FP, Keap1 Nrf2 FP, RTF Ca sens inh, cardiac RTF act)
O=c1oc2cc(O)ccc2cc1S(=O)(=O)c1ccccc1	eLon inh 19 | eLon confirm 43
CCCCC1=CC2=C(c3ccco3)C(=O)C(C)(OC(=O)c3ccc(OC)cc3)C(=O)C2=CN1CCOC (configuration not stated)	eLon inh 48 | eLon confirm inactive
O=C(CNC(=O)c1cccc(F)c1)N/N=C/C=C/c1ccccc1	eLon inh 17 | eLon confirm inactive
Cc1ccc(C(=O)NCCc2ccc(F)cc2)s1	eLon inh 14 | eLon confirm inactive
CCc1ccccc1NC(=O)CCS(=O)(=O)c1ccc(Br)cc1	none
CCc1ccc(NC(=O)NCC2CCN(c3ccc(OC)cc3)C2)cc1 (configuration not stated)	none
CCCN(C)C1CN(Cc2cn(Cc3cccc(Cl)c3)nn2)S(=O)(=O)C1 (configuration not stated)	none (no result: C-LANA FP, Keap1 Nrf2 FP, RTF Ca sens inh, cardiac RTF act)
COc1ccc(/C=C2\CCc3c2nc2ccccc2c3C(=O)O)cc1OC	eLon inh 65 | eLon confirm inactive
Oc1ccccc1/C=N/c1c(-c2ccco2)nc2ccccn12	eLon inh 30 | eLon confirm inactive
CC1CCCCC1NC(=O)CN1C(=O)c2cccc(N)c2C1=O (configuration not stated)	eLon inh 17 | eLon confirm 26
Cc1ccc(-n2c(C)cc(C(=O)CN3CCOCC3)c2C)cc1	eLon inh 19 | eLon confirm inactive
O=C(COC(=O)c1cc2ccccc2cc1O)NC1CCCCC1	eLon inh 25.6 | eLon confirm inactive
O=C(CNC(=O)c1ccccc1)N/N=C/C=C/c1ccccc1	none
CN1CCN(C(c2ccc(F)cc2)c2ccc3cccnc3c2O)CC1 (configuration not stated)	eLon inh 26 | eLon confirm inactive
O=c1nc2c(O)cccn2c2c1c(=O)[nH]c1ccccc12	cardiac RTF act 40, eLon inh 156 | eLon confirm 142
CC1(C)N=C(N)N=C(N)N1c1ccc(CCCCc2ccccc2)cc1	none (no result: C-LANA FP, Keap1 Nrf2 FP, RTF Ca sens inh, cardiac RTF act)
CCCNC(=O)c1ccc2c(=O)c(O)c(-c3ccsc3)[nH]c2c1	eLon inh active | eLon confirm 181.6
C[C@H]1COc2cc(N(C)CCO)ccc2S(=O)(=O)N1	none (no result: C-LANA FP, Keap1 Nrf2 FP, RTF Ca sens inh, cardiac RTF act)
Cc1cccc(CC(=O)NCCS(=O)(=O)N2CCN(c3ccccc3)CC2)c1	none (no result: C-LANA FP, Keap1 Nrf2 FP, RTF Ca sens inh, cardiac RTF act)
O=C1C(=Cc2cccn2-c2ccccc2)C(=O)c2ccccc21	eLon inh 61.5 | eLon confirm 38.8
Nc1nc(C2C(=O)CCCC2=O)cs1	eLon inh 30 | eLon confirm inactive
Cc1cccc(CN2[C@H](COC(=O)Nc3ccccc3)C=CS2(=O)=O)c1	none (no result: C-LANA FP, Keap1 Nrf2 FP, RTF Ca sens inh, cardiac RTF act)
O=C1C(Cl)=C(N2CCN(Cc3ccccc3)CC2)C(=O)N1Cc1ccccc1	eLon inh 36 | eLon confirm inactive
O=C(Oc1cc2oc(=O)c3c(c2cc1Cl)CCCC3)c1cccs1	none
Cc1c(Cl)c([N+](=O)[O-])nn1CC(=O)NC(C)c1ccccc1 (configuration not stated)	none
CCN1CCN(C(=O)NC2CCCCC2)CC1	eLon inh 45 | eLon confirm inactive
CCCCC1=CC2=C(c3ccco3)C(=O)C(C)(OC(=O)c3ccc(OC)cc3)C(=O)C2=CN1Cc1ccc2c(c1)OCO2 (configuration not stated)	none
CCOC(=O)C1=C[C@@H](C(C)C)N(S(=O)(=O)c2ccc(C)cc2)[C@H]1c1ccc(C(F)(F)F)cc1	none (no result: C-LANA FP, Keap1 Nrf2 FP, RTF Ca sens inh, cardiac RTF act)
Cc1ccc(-c2cc(-c3ccccc3)c3c(N)c(S(C)(=O)=O)sc3n2)cc1	none
C=CCOC(=O)C1=C[C@H](c2coc3ccccc3c2=O)[C@@H](CCCO)[C@H](OCC)O1	eLon inh 26 | eLon confirm inactive
c1ccc(CSc2nnnn2-c2ccc3c(c2)OCCO3)nc1	eLon inh 30 | eLon confirm inactive
CCC(NC(=O)Nc1ccc(O)cc1)(C(F)(F)F)C(F)(F)F	eLon inh 16 | eLon confirm inactive
CC1(C(=O)O)CCCN1C(=O)c1ccco1 (configuration not stated)	none (no result: C-LANA FP, Keap1 Nrf2 FP, RTF Ca sens inh, cardiac RTF act)
CC(OC(=O)c1ccc(CN2CCCC2=O)cc1)C(=O)Nc1ccc(Cl)cc1 (configuration not stated)	eLon inh 24 | eLon confirm 60
COC(=O)Cn1cnc2c(oc3ccccc32)c1=O	eLon inh 22 | eLon confirm inactive
Cc1ccc2c(c1)CCCN2CC(=O)N(C)c1c(N)n(Cc2ccccc2)c(=O)[nH]c1=O	cardiac RTF act 38, eLon inh 146 | eLon confirm inactive
CCOC(=O)C1CCCN(C(=O)c2cccnc2Oc2ccccc2)CC1 (configuration not stated)	none (no result: C-LANA FP, Keap1 Nrf2 FP, RTF Ca sens inh, cardiac RTF act)
COc1ccc(CN2CCC3CC2c2cc(-c4cccc(C)c4)ccc23)cc1 (configuration not stated)	none
